This is an account of results in PubChem BioAssay (NCI).

The panel holds about 83,000 compounds, 20% with a hit somewhere; the sample as a whole holds those more often.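 Values shown are percent growth following 48 h exposure of cells in 96-well plates to a single concentration of compound; below 10 was considered active.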 A number with no mark means an inactive call. Activity calls are given as the source filed them.

What all share (test): NCI-60 one-dose screen, 48 h (100 = growth as untreated, 0 = no growth, -100 = all killed)
Details in all cases: 10 µM unless noted

Test [1] concerns NCI-H23 lung.
Test [2] concerns NCI-H226 lung.
Test [3] relates to NCI-H322M lung.
In test [4] the test system is HOP-62 NSCLC.
In test [5] the test system is NCI-H460 lung.
Test [6] relates to HOP-92 NSCLC.
For test [7], the system named is NCI-H522 lung.
Test [8] concerns A549/ATCC NSCLC.
Test [9] has as its system 786-0 renal.
The test system of test [10] is COLO 205 colon.
Test [11] relates to DU-145 prostate.
Test [12] relates to K-562 leukemia.
For test [13], the system named is MALME-3M melanoma.
The subject of test [14] is MDA-MB-231 breast.
Test [15] deals with RXF 393 renal.
Test [16] has as its system SF-268 CNS.
In test [17] the test system is SF-295 CNS.
Test [18] concerns SF-539 CNS.
Test [19] concerns UACC-257 melanoma.
Test [20] relates to M14 melanoma.

On to `COc1cc(CNC(=O)CCCC/C=C/C(C)C)ccc1OCc1cn(-c2ccc(C(F)(F)F)cc2)nn1`, for which the growth is 94.6% in test [1]; 53.6% in test [2]; 96.1% in [3]; 64.6% in [4]; 16.7% in test [5]; 13.8% in test [6]. Besides, the growth is 75.6% in test [7]; 49% in [8]; 2.94% (active) in test [9]; 72.6% in test [10]; 80.7% in test [11]; 76.3% in test [12]. The growth in test [13] is 99.7%; in test [14], 70.7%; in [15] it was 65.6%; in test [16], 87.8%; in test [17], 90.9%; in [18] it was 81.9%. Further, the results for the growth in test [19] and in test [20] were 98.2% and 97.5%, respectively.
For the compound `CCN1C(=O)N(CC)C2C1NN=c1s/c(=C\c3ccc(F)cc3)c(=O)n12` (stereo not given), the growth in [1] is 39.3%; in test [2], 63.4%; in test [3] it was 44.2%; in [4] it was 39.3%; in test [5] it was 5.08% (active); in [6] it was 43.6%. Besides, the growth in test [7] is -5.22% (active); in test [8], 15.5%; in test [9], 35%; in test [10], 5.08% (active); in test [11], -11.2% (active); in test [12], 8.05% (active). Besides, the growth in test [13] is 49.9%; in test [14], 24.1%; in [15], 5.29% (active); in test [16] it was 53.3%; in [17], 13.6%; in test [18], -14.9% (active). In addition, the growth was 56% in [19] and 12.6% in [20].
Regarding `O=c1ccc2nc(-c3ccccc3)nn(-c3ccccn3)c-2c1`, the growth in test [1] is 90.8%; in test [2], 91.9%; in test [3], 102%; in test [4] it was 95.9%; in test [5], 106%; in [6], 55.8%. Besides, the growth in test [7] was -59.7% (active); in [8] it was 103%; in [9], 63.5%; in [10], -68.8% (active); in test [11] it was 105%; in test [12], -24.3% (active). Further, the growth in test [13] is 50.1%; in [14], 91.1%; in test [15], 26.8%; in [16], 96.6%; in test [17] it was 103%; in test [18] it was 99.5%. Further, the values for the growth in test [19] and in test [20] were 72.3% and 105%, respectively.
With `COc1ccc(/C=C/C(=O)c2ccc(-n3cc(CN4CCN(c5cc6c(cc5F)c(=O)c(C(=O)O)cn6C5CC5)CC4)nn3)cc2)cc1`, the growth in [1] is 78.7%; in test [2] it was 67.3%; in test [3], 72.8%; in test [4] it was 75.6%; in test [5], 77.9%; in [6] it was 66.6%. Further, the growth in test [7] was 67.6%; in [8] it was 66.1%; in [9], 71.9%; in [10] it was 98.2%; in test [11], 83.2%; in test [12], 42.6%. Moreover, the growth is 66.2% in test [13]; 67.2% in test [14]; 64.2% in test [15]; 56% in test [16]; 94.9% in test [17]; 50.8% in test [18]. Further, the growth in [19] was 78.7%; in [20], 59%.
For `COc1cc(/C=C/c2cc(/C=C/c3ccc(O)c(OC)c3)n(C(=O)Nc3ccc(C)cc3C)n2)ccc1O`, the growth is -26.1% (active) in test [1]; -3.7% (active) in test [2]; 8.13% (active) in test [3]; -35.7% (active) in test [4]; 1.87% (active) in test [5]; -27% (active) in [6]. For the same compound, the growth in test [7] was 6.31% (active); in test [8], -3.98% (active); in test [9], -59.1% (active); in test [10], -65.6% (active); in test [11], -26.6% (active); in test [12], -7.18% (active). Also, the growth was -21.7% (active) in test [13]; 10.2% in [14]; -67.3% (active) in test [15]; 3.8% (active) in test [16]; -51% (active) in [17]; -19.6% (active) in [18]. The growth in [19] is -21.4% (active); in test [20] it was -38.1% (active).
For the compound `COC(=O)c1c(C(=O)OC)c2ccc3c4ncccc4ccc3n2c1C(=O)c1ccc(C)cc1`, the growth in test [1] is 101%; in [2], 96.6%; in [3] it was 90.7%; in [4] it was 76.7%; in test [5] it was 101%; in test [6] it was 91.7%. For the same compound, the growth in test [7] is 68%; in test [8], 83.2%; in test [9] it was 91%; in test [10], 98.8%; in test [11], 98.7%; in [12] it was 85.8%. In addition, the growth is 89.7% in [13]; 84.1% in test [14]; 106% in test [15]; 98.5% in [16]; 87.7% in [17]; 97.6% in test [18]. Also, the growth is 95.2% in [19] and 90.1% in [20].
`O=C(c1ccc(F)cc1)C1CCN(CCn2c(=O)[nH]c3ccccc3c2=O)CC1`: the growth in [1] is 99.6%; in [2], 97.8%; in test [3], 105%; in test [4], 108%; in test [5], 122%; in test [6] it was 87.8%. In addition, the growth in test [7] was 82.9%; in [8], 107%; in test [9] it was 97%; in [10], 103%; in test [11], 108%; in [12], 100%. Also, the growth in [13] is 89.3%; in test [14], 110%; in test [15] it was 115%; in test [16] it was 103%; in test [17] it was 97.6%; in test [18], 103%. Also, the growth in test [19] is 110%; in [20], 104%.
